The panel holds about 79,000 compounds, 15% with a hit somewhere; the sample as a whole holds those more often. Activity calls are given as the source filed them. No stated cut-off is given here; in the data, active means growth inhibition above about 70%; inactive means the rest.
Legend:
[1] = NCI Yeast Anticancer Drug Screen. Data for the rad52 strain (AID 147);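 further: 0% = growth of vehicle-treated control cultures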; conditions: S. cerevisiae rad52 mutant growth inhibition, active compounds read high
Outline: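 Compounds are applied to a genetically defined yeast strain lacking normal DNA damage repair, and inhibition of growth is expressed relative to cultures given vehicle only.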

[2] = NCI Yeast Anticancer Drug Screen. Data for the wt1 strain (AID 149);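 further: 0% = growth of vehicle-treated wt1 cultures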; conditions: S. cerevisiae wt1 strain (SPY 50644) growth inhibition, active compounds read high
Outline: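 Compounds are added to wt1 yeast cultures. Growth is then measured. Inhibition is expressed relative to vehicle-treated controls.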

[3] = NCI Yeast Anticancer Drug Screen. Data for the rad50EPP+ strain (AID 151);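 further: 0% = growth of vehicle-treated control cultures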; conditions: S. cerevisiae rad50 mutant strain, active compounds read high
Outline: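 Compounds were applied to the rad50EPP+ yeast strain, which bears a defined DNA repair alteration, and growth inhibition was determined relative to vehicle-treated cultures.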

[4] = NCI Yeast Anticancer Drug Screen. Data for the rad50 strain (AID 155);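 further: 0% = growth of vehicle-only cultures of the same strain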; conditions: S. cerevisiae rad50 strain growth inhibition, active compounds read high
Outline: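 Inhibition values express reduced yeast growth in compound-treated cultures relative to vehicle-treated controls.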

[5] = NCI Yeast Anticancer Drug Screen. Data for the mec2-1 strain (AID 157); conditions: S. cerevisiae mec2-1 strain, active compounds read high
Outline: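 Strain: mec2-1 (DNA repair/cell cycle alteration). Compound exposure, then growth measured; inhibition expressed relative to vehicle.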

[6] = NCI Yeast Anticancer Drug Screen. Data for the rad14 strain (AID 159);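 further: 0% = growth of vehicle-treated control cultures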; conditions: S. cerevisiae rad14 strain growth inhibition, active compounds read high
Outline: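 A mutant yeast strain defective in DNA damage repair is treated with compound; inhibition of its growth is scored against untreated, vehicle-exposed cultures.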

[7] = NCI Yeast Anticancer Drug Screen. Data for the sgs1 mgt1 strain (AID 161);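 further: 0% = growth of cultures given vehicle only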; conditions: S. cerevisiae sgs1 mgt1 strain, active compounds read high
Outline: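 Mutant yeast exposed to compound; growth scored against vehicle-only wells.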

[8] = NCI Yeast Anticancer Drug Screen. Data for the CLN2oe strain (AID 163);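 further: 0% = growth of vehicle-only control cultures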; conditions: S. cerevisiae CLN2oe strain, active compounds read high
Outline: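 Growth of a genetically modified yeast strain is measured after compound exposure and compared with cultures given vehicle alone.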

[9] = NCI Yeast Anticancer Drug Screen. Data for the cln2 rad14 strain (AID 165);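 further: 0% = growth equal to vehicle treated cultures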; conditions: S. cerevisiae cln2 rad14 strain, active compounds read high
Outline: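 Compounds are applied to the cln2 rad14 yeast strain, and growth is then compared with that of vehicle-treated cultures to give inhibition.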

[10] = NCI Yeast Anticancer Drug Screen. Data for the bub3 strain (AID 167); conditions: S. cerevisiae bub3 mutant strain, active compounds read high
Outline: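 Steps: expose the mutant yeast strain to compound; grow alongside vehicle-treated cultures; measure growth; express inhibition against the vehicle cultures.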

[11] = NCI Yeast Anticancer Drug Screen. Data for the wt2 strain (AID 169);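 further: 0% = growth of vehicle-treated yeast cultures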; conditions: S. cerevisiae wt2 strain growth inhibition, active compounds read high
Outline: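 This strain belongs to a panel of yeast strains with defined genetic alterations in DNA damage repair or cell cycle control. Compounds are applied, and growth inhibition is measured against vehicle-treated cultures.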

[12] = NCI Yeast Anticancer Drug Screen. Data for the sgs1 strain (AID 173);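 further: 0% = growth of vehicle-only control cultures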; conditions: S. cerevisiae sgs1 mutant, active compounds read high
Outline: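 Growth of a yeast strain bearing a defined genetic alteration is measured after compound treatment. Inhibition is expressed relative to vehicle-only controls.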

[13] = NCI Yeast Anticancer Drug Screen. Data for the mlh1 rad18 strain (AID 175); conditions: S. cerevisiae mlh1 rad18 strain growth inhibition, active compounds read high
Outline: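 Read-out is yeast growth inhibition, calculated against vehicle-only controls. The compound was applied to a strain engineered with DNA damage repair alterations.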

[14] = NCI Yeast Anticancer Drug Screen. Data for the rad18 strain (AID 177); conditions: S. cerevisiae rad18 mutant growth inhibition, active compounds read high
Outline: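 Growth of the mutant yeast strain after compound exposure, normalised to vehicle-only cultures.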

[15] = NCI Yeast Anticancer Drug Screen. Data for the mlh1 strain (AID 171);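 further: 0% = growth of vehicle-treated control cultures of the same strain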; conditions: S. cerevisiae mlh1 strain growth inhibition, active compounds read high
Outline: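 Growth of the mutant yeast strain after compound exposure, expressed as inhibition relative to vehicle-only controls.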

[16] = at 5.0 µM (retest, dose inferred, filed as 0.5)
[17] = at 50.0 µM (retest, dose inferred, filed as 5.0)

Measured: growth inhibition

O=C(N/N=C\c1c(Cl)cccc1Cl)N/N=C/c1c(Cl)cccc1Cl
active: [4]; [17] 97% | [5]; [17] 98% | [9]; [17] 70% | [13]; [17] 88%
inactive: [1]; at 1.2 µM 14% | [1]; at 3.7 µM 14% | [1]; at 11.0 µM 23% | [1]; at 33.0 µM 22% | [1]; at 100.0 µM 25% | [2]; at 1.2 µM -2% | [2]; at 3.7 µM 8% | [2]; at 11.0 µM 4% | [2]; at 33.0 µM 17% | [2]; at 100.0 µM 29% | [3]; at 1.2 µM 7% | [3]; at 3.7 µM 19% | [3]; at 11.0 µM 10% | [3]; at 33.0 µM 2% | [3]; at 100.0 µM 5% | [4]; at 1.2 µM 14% | [4]; at 3.7 µM 12% | [4]; [16] 30% | [4]; at 11.0 µM 21% | [4]; at 33.0 µM 14% | [4]; at 50.0 µM -7.7% | [4]; at 100.0 µM 5% | [5]; at 1.2 µM 21% | [5]; at 3.7 µM 25% | [5]; [16] 35% | [5]; at 11.0 µM 12% | [5]; at 33.0 µM 0% | [5]; at 50.0 µM -13.8% | [5]; at 100.0 µM 3% | [6]; at 1.2 µM -4% | [6]; at 3.7 µM -21% | [6]; at 11.0 µM 8% | [6]; at 33.0 µM -7% | [6]; at 100.0 µM -12% | [7]; [16] -13% | [7]; [17] 29% | [7]; at 50.0 µM 9.15% | [8]; at 1.2 µM -8% | [8]; at 3.7 µM -12% | [8]; at 11.0 µM -21% | [8]; at 33.0 µM -8% | [8]; at 100.0 µM -10% | [9]; [16] 49% | [9]; at 50.0 µM 13.7% | [10]; at 1.2 µM 6% | [10]; at 3.7 µM 11% | [10]; [16] 36% | [10]; at 11.0 µM -3% | [10]; at 33.0 µM 0% | [10]; [17] 58% | [10]; at 50.0 µM 12.2% | [10]; at 100.0 µM 1% | [11]; at 1.2 µM 11% | [11]; at 3.7 µM 7% | [11]; at 11.0 µM 7% | [11]; at 33.0 µM -3% | [11]; at 100.0 µM 17% | [12]; at 1.2 µM 8% | [12]; at 3.7 µM 1% | [12]; at 11.0 µM 19% | [12]; at 33.0 µM 10% | [12]; at 100.0 µM 5% | [13]; [16] 38% | [13]; at 50.0 µM 55.9% | [14]; at 1.2 µM -10% | [14]; at 3.7 µM 1% | [14]; at 11.0 µM -11% | [14]; at 33.0 µM -10% | [14]; at 100.0 µM -13%

Cc1cccc(/C=N/NC(=S)N(C)CCc2ccccn2)n1
active: [1]; at 1.2 µM 96% | [1]; at 3.7 µM 98% | [1]; at 11.0 µM 98% | [1]; at 33.0 µM 99% | [1]; at 100.0 µM 99% | [2]; at 1.2 µM 90% | [2]; at 3.7 µM 94% | [2]; at 11.0 µM 98% | [2]; at 33.0 µM 99% | [2]; at 100.0 µM 99% | [3]; at 33.0 µM 84% | [3]; at 100.0 µM 90% | [4]; at 1.2 µM 91% | [4]; at 3.7 µM 94% | [4]; at 11.0 µM 96% | [4]; at 33.0 µM 98% | [4]; [17] 99% | [4]; at 50.0 µM 78.6% | [4]; at 100.0 µM 98% | [5]; at 1.2 µM 94% | [5]; at 3.7 µM 97% | [5]; [16] 81% | [5]; at 11.0 µM 98% | [5]; at 33.0 µM 99% | [5]; [17] 97% | [5]; at 50.0 µM 86.7% | [5]; at 100.0 µM 99% | [6]; at 1.2 µM 95% | [6]; at 3.7 µM 97% | [6]; at 11.0 µM 99% | [6]; at 33.0 µM 99% | [6]; at 100.0 µM 99% | [7]; [17] 97% | [7]; at 50.0 µM 91.3% | [8]; at 1.2 µM 81% | [8]; at 3.7 µM 92% | [8]; at 11.0 µM 97% | [8]; at 33.0 µM 98% | [8]; at 100.0 µM 98% | [9]; [17] 97% | [9]; at 50.0 µM 90.7% | [10]; at 3.7 µM 91% | [10]; at 11.0 µM 97% | [10]; at 33.0 µM 98% | [10]; [17] 99% | [10]; at 50.0 µM 91% | [10]; at 100.0 µM 98% | [11]; at 1.2 µM 89% | [11]; at 3.7 µM 93% | [11]; at 11.0 µM 97% | [11]; at 33.0 µM 98% | [11]; at 100.0 µM 99% | [15]; at 1.2 µM 91% | [15]; at 3.7 µM 95% | [15]; at 11.0 µM 98% | [15]; at 33.0 µM 98% | [15]; at 100.0 µM 99% | [13]; [17] 99% | [13]; at 50.0 µM 92.1% | [14]; at 1.2 µM 92% | [14]; at 3.7 µM 96% | [14]; at 11.0 µM 98% | [14]; at 33.0 µM 98% | [14]; at 100.0 µM 98%
inactive: [3]; at 1.2 µM -23% | [3]; at 3.7 µM -11% | [3]; at 11.0 µM 54% | [4]; [16] 16% | [7]; [16] 44% | [9]; [16] 9% | [10]; at 1.2 µM 56% | [10]; [16] 56% | [13]; [16] 61%

CCN1/C(=C/c2ccc3ccccc3[n+]2CC)C=Cc2ccccc21
active: [1]; at 11.0 µM 87% | [1]; at 33.0 µM 98% | [1]; at 100.0 µM 98% | [2]; at 11.0 µM 75% | [2]; at 33.0 µM 99% | [2]; at 100.0 µM 99% | [3]; at 100.0 µM 92% | [4]; [16] 99% | [4]; at 11.0 µM 81% | [4]; at 33.0 µM 97% | [4]; [17] 97% | [4]; at 50.0 µM 90.5% | [4]; at 100.0 µM 96% | [5]; [16] 99% | [5]; at 11.0 µM 98% | [5]; at 33.0 µM 99% | [5]; [17] 98% | [5]; at 50.0 µM 92% | [5]; at 100.0 µM 99% | [6]; at 11.0 µM 98% | [6]; at 33.0 µM 98% | [6]; at 100.0 µM 98% | [7]; [17] 98% | [7]; at 50.0 µM 93% | [8]; at 11.0 µM 94% | [8]; at 33.0 µM 99% | [8]; at 100.0 µM 98% | [9]; [17] 100% | [9]; at 50.0 µM 90.9% | [10]; at 11.0 µM 96% | [10]; at 33.0 µM 98% | [10]; [17] 99% | [10]; at 50.0 µM 91% | [10]; at 100.0 µM 98% | [11]; at 33.0 µM 98% | [11]; at 100.0 µM 98%
inactive: [1]; at 1.2 µM -19% | [1]; at 3.7 µM -14% | [2]; at 1.2 µM -13% | [2]; at 3.7 µM -12% | [3]; at 1.2 µM 4% | [3]; at 3.7 µM 6% | [3]; at 11.0 µM 8% | [3]; at 33.0 µM 67% | [4]; at 1.2 µM -3% | [4]; at 3.7 µM -2% | [5]; at 1.2 µM -3% | [5]; at 3.7 µM 16% | [6]; at 1.2 µM -27% | [6]; at 3.7 µM 1% | [7]; [16] 7% | [8]; at 1.2 µM 0% | [8]; at 3.7 µM 10% | [9]; [16] 58% | [10]; at 1.2 µM -3% | [10]; at 3.7 µM 37% | [10]; [16] 42% | [11]; at 1.2 µM -32% | [11]; at 3.7 µM -20% | [11]; at 11.0 µM 57%

From PubChem BioAssay (NCI)
